Among the data in PubChem BioAssay (Tox21) are outcome and activation values, retold here.

The structures appear in SMILES notation. Records with an inconclusive call do not appear. A number with no mark means an inactive call. Active and inactive are the calls of the source. Calls follow the shape of the dose curve; as a rule, active = well fitted activation curve with a large enough effect in the signal ratio in the repeat runs, with a control signal flat (not every such curve was filed as active); inconclusive = weak or mixed curves; inactive = flat fitted curve, though single readings scatter; the % refers to the signal ratio.
% is scaled to controls: 0 for no effect and ±100 for the full control effect.

The nature of this test: qHTS assay for small molecule activators of the heat shock response signaling pathway (AID 743210). The following applies: HeLa HSE-bla reporter, beta-lactamase ratio, 5 h; series mostly up to 62.6 µM. The text has this: U.S. Tox21 Program National Center for Advancing Translational Sciences [NCATS] NIH Chemical Genomics Center [NCGC] U.S. Environmental Protection Agency [EPA] National Institutes of Environmental Health Sciences [NIEHS] National Toxicology Program [NTP] U.S. Food and Drug Administration [FDA] Tox21 Assay Overview: Various chemicals, environmental and physiological stress conditions may lead to the activation of heat shock response/ unfolded protein response (HSR/UPR). There are three heat shock transcription factors (HSFs) (HSF-1, -2, and -4) mediating transcriptional regulation of the human HSR. To identify the compounds that activate HSR signaling, HSE-bla HeLa cell line (Invitrogen, Carlsbad, CA, USA) containing a beta-lactamase reporter gene under the control of the heat shock response elements was used to screen the Tox21 10K compound library.
Tox21 Assay Protocol Summary: The CellSensor HSE-bla HeLa cells (Invitrogen, Carlsbad, CA, USA) were dispensed at 1500 cells/6uL/well into 1536-well black wall/clear bottom plates using a Multidrop combi (Thermo Fisher Scientific, Waltham, MA) dispenser. After the assay plates were incubated at 37 C and 5% CO2 overnight, 23 nL of compounds dissolved in DMSO, positive controls or DMSO only was transferred to the assay plate by a Pintool station (Kalypsys, San Diego, CA). The plates were incubated at 37 C for 5 h. After 1 uL of LiveBLAzerTM B/G FRET substrate was added using a Flying Reagent Dispenser (Beckman Coulter, Indianapolis, IN, USA), the plates were incubated at room temperature for 2.5 h, and fluorescence intensity was measured by an Envision plate reader (PerkinElmer, Shelton, CT).
(In qHTS, concentration-response curves come from the screen itself.)
Regarding `C[Si](C)(C)C`, the result was inactive.
`CCCCCCCCSCC`: the outcome was inactive.
Consider `O=C(OCC1(COC(=O)c2cccnc2)CCCC(COC(=O)c2cccnc2)(COC(=O)c2cccnc2)C1O)c1cccnc1`, for which the outcome was inactive.
Same read-out and setting: the entry for `CC(CO)c1ccccc1` (stereo not given) is “inactive”.
Same read-out and setting: the entry for `C=CC(OCC)OCC` is “inactive”.
`N[C@@H](CCC(=O)N[C@@H](CS)C(=O)NCC(=O)O)C(=O)O`: the result was inactive.
For `OC[C@H](Cc1cccc(O)c1)[C@H](CO)Cc1cccc(O)c1`, the result was inactive.
For the compound `O=S(O)(O)=S`, the activation was -0.665% [at 5.95 µM].
`CC(C)CCCCOC(=O)c1ccccc1C(=O)OCCCCC(C)C`: the result was inactive.
Turning to `O=S(=O)(O)CCN1CCN(CCO)CC1`, the result was inactive.
For the compound `O=C1c2cccc3c2[C@H](CCC3)CN1[C@@H]1CN2CCC1CC2`, the result was inactive.
As for `Cc1cccc(C)c1NC(=O)c1ccccc1C(=O)O`, the outcome was inactive.
Take `COCCc1ccc(OCC2CO2)cc1` (stereo not given): the result was inactive.
Take `O=C1CCCC(=O)O1`: the result was inactive.
As to `CCCOC(OCCC)OCCC`, the outcome was inactive.
`Cc1[nH]cnc1-c1ccc(Cl)cc1`: the outcome was inactive.
On to `NS(=O)(=O)c1ccc(NC(=O)CCC(=O)O)cc1`, for which the result was inactive.
Regarding `O=C(CCNNC(=O)c1ccncc1)NCc1ccccc1`, the outcome was inactive.
`CC(C)c1ccc2cc(C(C)C)ccc2c1`: the result was inactive.
On the same count and under the same terms, the entry for `CC(C)C(=O)OCCc1ccccc1` is “inactive”; for `CCn1ccc(NS(=O)(=O)c2ccc(N)cc2)nc1=O` it is “inactive”; for `CC1COc2ccccc2N1` (stereo not given) it is “inactive”.
Take `COCCOC(=O)C1=C(C)NC(C)=C(C(=O)OC(C)C)C1c1cccc([N+](=O)[O-])c1` (stereo not given): the outcome was inactive.
Consider `On1nnc2ccccc21`, for which the result was inactive.
`C[C@@H](Oc1ccc(CNC(=O)c2cccnc2Oc2ccc3c(c2)OCO3)c(F)c1)C(=O)O`: the outcome was inactive.
Regarding `CC(=O)c1sc(C)nc1C`, the outcome was inactive.
On to `CC(C)CC(C)CC(C)CC(C)COC(=O)c1ccccc1C(=O)OCC(C)CC(C)CC(C)CC(C)C` (stereo not given), for which the result was inactive.
Same read-out and setting: for `CN1C(C)(C)CCCC1(C)C` the value was “inactive”.
Still for that read-out and setting: for `Cc1cc(NC(=O)C2=C(O)c3ccccc3S(=O)(=O)N2C)no1` the value was “inactive”; for `Cc1cccc(OCC(O)CNC(C)(C)C)c1C` (stereo not given), “inactive”.
`O=S(=O)(O)c1ccc2cc(O)c(S(=O)(=O)O)cc2c1`: the outcome was inactive.
As for `CCCC(=O)C(C)=O`, the outcome was inactive.
Same read-out and setting: the entry for `C=C(C)C(=O)OCCN(CC)CC` is “inactive”.
Same read-out and setting: the entry for `COc1ccc(Br)c(C)c1` is “inactive”; for `CC(=O)NCc1c(I)c(NC(C)=O)c(I)c(C(=O)O)c1I` it is “inactive”; for `O=C(NCCc1c[nH]c2ccccc12)c1cccnc1` it is “inactive”.
In the case of `CC(C)(C)NC(N)=O`, the outcome was inactive.
With `CC(=O)NCCCCCC(=O)O`, the outcome was inactive.
As to `CNS(=O)(=O)CCc1ccc2[nH]cc(C3CCN(C)CC3)c2c1`, the result was inactive.
For `CCNC(=O)C1CC(C)CCC1C(C)C` (stereo not given), the outcome was inactive.
